Values without a mark were called inactive. How the calls were made is not given here.

Chain of Pantothenate synthetase (Mycobacterium tuberculosis (strain ATCC 25618 / H37Rv)) (P9WIL5 whole entry, looked up): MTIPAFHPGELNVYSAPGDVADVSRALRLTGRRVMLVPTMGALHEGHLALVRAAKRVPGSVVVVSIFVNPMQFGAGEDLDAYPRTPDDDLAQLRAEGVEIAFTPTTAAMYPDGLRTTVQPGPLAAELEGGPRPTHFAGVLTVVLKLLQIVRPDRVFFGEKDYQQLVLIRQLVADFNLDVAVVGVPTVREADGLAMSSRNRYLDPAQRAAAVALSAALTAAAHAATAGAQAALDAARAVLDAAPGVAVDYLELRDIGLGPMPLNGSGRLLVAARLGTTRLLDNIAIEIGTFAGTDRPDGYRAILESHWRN

The experiment has as its target Pantothenate synthetase (Mycobacterium tuberculosis (strain ATCC 25618 / H37Rv)) (UniProt P9WIL5). Briefly: Recombinant Mtb pantothenate synthetase (PanC) inhibitors, coupled enzyme, confirmatory (AID 375).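 Further: 0% = full reaction with vehicle and 100% = no enzyme background.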 To be noted: coupled enzyme assay; at 10 µM, stronger effect = higher value.
Usually inhibition stands for how much of the control response was suppressed. Turning to `CCN(CC)CCN1C(=O)C(O)=C(C(=O)c2ccco2)C1c1ccccn1` (stereo not given), the inhibition is 8%. As for `Cc1cccc(Cn2c(SCC(=O)Nc3ccccc3)nc3c2c(=O)[nH]c(=O)n3C)c1`, the inhibition is 3%. Consider `Cn1c(=O)[nH]c(=O)c2c1nc(NCCCn1ccnc1)n2Cc1ccccc1`, for which the inhibition was 0%. The figure for `Cc1ccc(S(=O)(=O)N(CC(=O)NCc2ccco2)Cc2ccccc2F)cc1` is 0%; for `C=CCn1c(SCC(=O)C(C)(C)C)nnc1-c1ccccn1` it is 3%; for `O=C(CCn1nc(-c2ccc(Cl)cc2)ccc1=O)N1CCN(c2ccccn2)CC1` it is 7%. To `COc1ccc(CCN2C(=O)C3C4C=CC(C4)C3C2=O)cc1OC` (stereo not given) belongs 0%; to `CC(C)(C)c1nc(CN2CCOCC2)ccc1O`, 1%.

For the compound `O=C1c2ccccc2C(Nc2ccc(F)c(Cl)c2)N1Cc1ccco1` (stereo not given), the inhibition was 3%.

Turning to `O=C1CC(c2ccc(Cl)cc2)n2nc(N3C(=O)c4ccccc4C3=O)nc2N1` (stereo not given), the inhibition is 5%. With `CCOc1ccc(N(CC(=O)Nc2cccc(OC)c2)S(=O)(=O)c2c(C)noc2C)cc1`, the inhibition is 11%. To `CCOc1cc(NC(=O)c2ccco2)c(OCC)cc1NC(=O)COc1ccccc1C` belongs 0%; to `Cc1nc2ccccc2c2oc(C(=O)NCC3COc4ccccc4O3)cc12` (stereo not given), 0%. To `O=C(C1CCC1)N1CCc2cc(S(=O)(=O)Nc3ccc4c(c3)OCO4)ccc21` belongs 16%; to `Cc1cc(C(=O)COC(=O)c2n[nH]c3ccccc23)c(C)n1C`, 0%; to `c1ccc(CSCc2cn3ccsc3n2)cc1`, 0%. On to `Cc1ccc(-n2ncc3c(N4CCN(c5ccc(F)cc5)CC4)ncnc32)c(C)c1`, for which the inhibition was 6%. The figure for `Cc1cccc(NC(=O)CS(=O)(=O)c2cn(C)c3ccccc23)c1` is 0%; for `Oc1ccc2ccccc2c1CN1CCN(c2ccccc2F)CC1` it is 1%.

For `CN(CC(=O)N1CCCc2c1c(=O)oc1ccc(O)cc21)Cc1ccccc1`, the inhibition is 0%. Regarding `COc1cc(C(=O)N2CCC(c3nc(-c4cccnc4)no3)CC2)cc(OC)c1OC`, the inhibition was 0%. The figure for `CCc1nnc(NC(=O)CSc2nnc(-c3ccc(OC)cc3)n2C)s1` is 0%. Consider `CC1NC(=O)NC1CCCCCC(=O)NCCc1ccccc1` (stereo not given), for which the inhibition is 2%. For `CCN(c1ccc(OC)cc1)S(=O)(=O)c1ccc2c(c1)CCN2C(=O)CCC(=O)O`, the inhibition is 0%.

With `Cn1c(/C(C#N)=C/Nc2ccccn2)nc2ccccc21`, the inhibition was 0%. The figure for `CN(C)CCOC(=O)C(c1ccccc1)C1(O)CCCC1` (stereo not given) is 5%; for `Cc1onc(-c2ccccc2Cl)c1C(=O)N1CCc2ccccc21` it is 0%.

Consider `COc1ccc(C2CC(c3ccccc3)Nc3nc(NC(=O)c4cccs4)nn32)cc1` (stereo not given), for which the inhibition was 0%.

On to `O=C(c1ccccc1)c1ccc2nc[nH]c2c1`, for which the inhibition is 0%. The figure for `Cc1ccc(N2CCN(c3ccc(C)cc3)C(CC(=O)O)C2=O)cc1` (stereo not given) is 7%; for `N#Cc1nc(-c2ccco2)oc1NCCc1ccccc1` it is 0%. To `CCOC(=O)Cn1nc(-c2ccc(Cl)cc2)cc1N` belongs 0%; to `CC(C)(C)C(=O)CCN1C(=O)C2(OCCO2)c2ccccc21`, 0%. The figure for `O=C(CN(Cc1ccco1)C(=O)c1cc(=O)[nH]c2ccccc12)Nc1ccccc1Br` is 0%; for `c1cn2cc(CSC3CCCCC3)nc2s1` it is 2%. For the compound `Cn1c(=O)c2c(-c3ccncc3)c3c(nc2n(C)c1=O)-c1ccccc1C3=O`, the inhibition is 0%.

In the case of `COc1ccccc1NC(=O)N(Cc1ccco1)Cc1cc2cccc(C)c2[nH]c1=O`, the inhibition is 2%. To `CCCCOc1ccc(-c2ncc(Cl)cn2)cc1` belongs 0%; to `COC(=O)C(C)Sc1nnc2n(-c3cccc(C)c3)c(=O)c3c4c(sc3n12)CCCC4` (stereo not given), 1%; to `c1ccc(-c2nnc(SCc3nc4ccccc4[nH]3)o2)cc1`, 0%.

(Values after PubChem BioAssay.)
